“And” between values parts separate entries of the source, which are not always exact repeats. Equal entries are not always repeated. Inconclusive results are not listed. The source made the active and inactive calls. Unless noted, calls come from the whole dose curve; as a rule, active = well fitted curve in the direction sought with a large enough effect; inconclusive = small, poorly fitted or top-dose-only effect, or another doubt; inactive = no such curve, though single readings can be large; an effect the other way counts as inactive or inconclusive.
Experiments:
[1] = AP1 Signaling Pathway (AID 357; active = well fitted curve in either direction with a large enough effect, not every such curve was filed as active; note: % is set by controls: 0 for no effect and ±100 for the full control effect); conditions: ME-180 AP-1-bla reporter, EGF-induced, beta-lactamase ratio, 5 h
Outline: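 ME-180 cells with beta-lactamase reporter under AP-1 response element, stimulated with EC50 EGF; compounds tested in titration series, 5 h at 37 °C. CCF4 substrate added 2.5 h at room temperature; 460/530 nm emission ratio gave %activity and AC50.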

[2] = target: Cytochrome P450 1A2 (Homo sapiens) (UniProt P05177); assay: p450-cyp1a2 (AID 410; calls by dose curve; note: potency is the fitted concentration of half-maximal effect;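 for activity change, negative = inhibition: -100% = full effect of reference inhibitor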)
Chain of Cytochrome P450 1A2 (Homo sapiens) (P05177 whole entry, looked up): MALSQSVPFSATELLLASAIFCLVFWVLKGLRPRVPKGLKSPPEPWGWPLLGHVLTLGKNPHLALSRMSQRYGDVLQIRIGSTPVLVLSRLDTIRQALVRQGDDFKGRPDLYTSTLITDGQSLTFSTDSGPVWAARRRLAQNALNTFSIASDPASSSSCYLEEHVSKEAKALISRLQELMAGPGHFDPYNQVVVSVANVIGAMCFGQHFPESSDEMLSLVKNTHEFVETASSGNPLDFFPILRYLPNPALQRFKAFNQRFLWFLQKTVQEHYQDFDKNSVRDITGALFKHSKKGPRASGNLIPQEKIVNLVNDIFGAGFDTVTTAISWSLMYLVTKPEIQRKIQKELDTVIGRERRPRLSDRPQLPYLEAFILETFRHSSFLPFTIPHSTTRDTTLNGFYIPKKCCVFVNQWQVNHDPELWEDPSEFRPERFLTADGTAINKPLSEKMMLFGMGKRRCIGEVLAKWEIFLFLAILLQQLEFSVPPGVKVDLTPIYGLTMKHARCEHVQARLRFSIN
Outline: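 Inhibition was calculated relative to 57 uM furafylline (full inhibition). The reaction used human CYP1A2 at 20nM with Luciferin-ME at its Km, 100uM, driven by an NADPH-regenerating system for 60 min at room temperature.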

[3] = NFAT Signaling Pathway (AID 444; active = well fitted curve in either direction with a large enough effect, not every such curve was filed as active;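 note: carbachol stimulus at about its EC50 of 1 µM final; % is set by controls: 0 for no effect and ±100 for the full control effect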); conditions: Jurkat NFAT-bla M1, carbachol, beta-lactamase ratio, 5 h
Outline: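 Jurkat cells carrying an NFAT-driven β-lactamase reporter and co-transfected muscarinic M1 receptor were treated with compound plus carbachol (1 uM final, an EC50 level) for 5 h at 37 °C. CCF4 loading followed for 1 h at RT; 460/530 nm ratio gave %activity.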

[4] = Stat Signaling Pathway (AID 446; active = well fitted curve in either direction with a large enough effect, not every such curve was filed as active;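 note: ME-180 cervical cancer cells given 40 pM IL-6 alongside compound; SIE-controlled beta-lactamase reporter measured as 460/530 nm FRET emission ratio; % is set by controls: 0 for no effect and ±100 for the full control effect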); conditions: ME-180 SIE beta-lactamase reporter, IL-6 stimulated, 5 h
Outline: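 ME-180 SIE-bla cells; overnight plating; cpd + IL-6 40 pM, 5 h, 37 C; LiveBLAzer 2.5 h RT; 460/530 nm emission ratio. Normalized to 300 pM IL-6 and 125 nM JAK inhibitor controls.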

[5] = target: Glucocorticoid receptor (Homo sapiens) (UniProt P04150); assay: GR-GFP Redistribution (AID 450;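 active = compounds whose dose series gives a full or clear partial fitted curve of increased nuclear translocation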; note: potency is the fitted concentration of half-maximal effect); conditions: U2OS GR-GFP nuclear translocation, laser cytometry, 2 h
Chain of Glucocorticoid receptor (Homo sapiens) (P04150 whole entry, looked up, the tested form may be a part): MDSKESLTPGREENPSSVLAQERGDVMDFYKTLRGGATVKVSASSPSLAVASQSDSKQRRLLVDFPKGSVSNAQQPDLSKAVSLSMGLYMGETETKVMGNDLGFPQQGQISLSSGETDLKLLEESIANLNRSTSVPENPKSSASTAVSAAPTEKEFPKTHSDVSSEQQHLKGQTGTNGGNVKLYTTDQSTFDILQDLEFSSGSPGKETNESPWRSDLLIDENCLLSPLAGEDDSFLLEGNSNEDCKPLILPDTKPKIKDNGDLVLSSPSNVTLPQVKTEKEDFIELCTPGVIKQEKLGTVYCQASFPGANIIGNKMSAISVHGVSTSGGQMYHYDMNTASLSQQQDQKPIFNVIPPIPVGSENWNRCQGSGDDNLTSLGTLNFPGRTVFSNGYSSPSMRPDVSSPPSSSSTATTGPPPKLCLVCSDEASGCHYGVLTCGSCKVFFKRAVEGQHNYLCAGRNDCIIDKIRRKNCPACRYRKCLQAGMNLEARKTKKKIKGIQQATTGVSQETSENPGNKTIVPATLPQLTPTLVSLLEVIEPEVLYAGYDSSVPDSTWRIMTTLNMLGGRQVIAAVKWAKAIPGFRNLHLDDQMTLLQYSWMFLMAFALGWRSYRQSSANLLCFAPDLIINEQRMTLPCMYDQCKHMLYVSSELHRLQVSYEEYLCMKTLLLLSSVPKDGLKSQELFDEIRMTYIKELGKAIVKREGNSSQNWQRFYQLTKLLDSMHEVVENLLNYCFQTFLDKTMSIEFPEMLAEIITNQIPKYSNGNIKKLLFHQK

[6] = target: Mitogen-activated protein kinase 10 (Mus musculus) (UniProt Q61831); assay: JNK3 AlphaScreen Assay (AID 530; active = well fitted curve in either direction with a large enough effect, not every such curve was filed as active;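 note: kinase came from lysate of stimulated human HepG2 cells; signal reports phosphorylation of biotinylated GST-cJun 1-79 at Ser73 with 10 µM ATP; % is set by controls: 0 for no effect and ±100 for the full control effect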)
Outline: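 JNK3 came from HepG2 lysates pre-activated with IL-1beta and TNF-alpha and phosphorylated biotinylated GST-cJun (1-79) at 10 uM ATP, pH 7.6, room temperature. Compounds were titrated. AlphaScreen signal used anti-phospho-cJun (Ser73) antibody.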

[7] = target: 3',5'-cyclic-AMP phosphodiesterase 4B (Homo sapiens) (UniProt Q07343); assay: qHTS Assay for Inhibitors of PDE-IV (AID 607; active = well fitted activation curve with a large enough effect in the main read-out, with a control signal flat, not every such curve was filed as active; note: % of control where 0% means no effect)
Chain of 3',5'-cyclic-AMP phosphodiesterase 4B (Homo sapiens) (Q07343 whole entry, looked up): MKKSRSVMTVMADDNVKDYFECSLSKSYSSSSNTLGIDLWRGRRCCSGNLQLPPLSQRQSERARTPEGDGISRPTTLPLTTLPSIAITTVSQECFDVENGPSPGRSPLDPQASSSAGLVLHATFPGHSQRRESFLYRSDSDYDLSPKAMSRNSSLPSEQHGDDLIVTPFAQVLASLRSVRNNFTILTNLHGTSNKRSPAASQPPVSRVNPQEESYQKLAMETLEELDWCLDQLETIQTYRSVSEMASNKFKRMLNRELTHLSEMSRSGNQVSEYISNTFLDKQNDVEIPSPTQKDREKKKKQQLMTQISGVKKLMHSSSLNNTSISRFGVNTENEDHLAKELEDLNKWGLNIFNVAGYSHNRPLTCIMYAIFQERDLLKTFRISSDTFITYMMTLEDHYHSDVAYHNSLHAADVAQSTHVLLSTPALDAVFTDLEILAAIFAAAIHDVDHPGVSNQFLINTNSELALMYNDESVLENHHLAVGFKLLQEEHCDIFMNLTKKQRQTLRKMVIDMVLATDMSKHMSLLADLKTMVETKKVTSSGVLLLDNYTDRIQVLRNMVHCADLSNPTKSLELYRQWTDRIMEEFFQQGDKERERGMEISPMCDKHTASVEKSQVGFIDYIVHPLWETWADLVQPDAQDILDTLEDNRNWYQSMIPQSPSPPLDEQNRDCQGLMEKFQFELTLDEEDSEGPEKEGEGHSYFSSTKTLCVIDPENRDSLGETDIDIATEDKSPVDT
Outline: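 ACTOne HEK293 cells carry a modified cAMP-gated CNG channel and express endogenous PDE4; plated 1000 cells/well, compounds up to 22.9 uM final. Membrane-potential dye fluorescence (ex 535/em 590) was read; parental cells received 10 uM forskolin + 100 uM RO 20-1724.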

[8] = qHTS Assay for Lipid Storage Modulators (AID 1519; calls by dose curve); conditions: Drosophila S3 cells, BODIPY lipid droplet/cell ratio, laser cytometry, cells loaded with oleic acid
Outline: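 Cells seeded at 5,000 per well were treated with compounds over a concentration series and loaded with oleic acid (400 uM, as added). Lipid droplet fluorescence (488 nm excitation, 500-530 nm channel) was read by laser-scanning cytometry and normalized to 20 uM Triacsin C.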

[9] = target: Ubiquitin carboxyl-terminal hydrolase 1 (Homo sapiens) (UniProt O94782); assay: Inhibitors of USP1/UAF1: Pilot qHTS (AID 504865);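 note: rhodamine fluorescence freed from ubiquitin-rhodamine substrate followed over time; top concentration of the series differs between compounds; % is set by controls: 0 for no effect and ±100 for the full control effect; nearly all actives have a fitted effect of over 35% in size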
Chain of Ubiquitin carboxyl-terminal hydrolase 1 (Homo sapiens) (O94782 whole entry, looked up): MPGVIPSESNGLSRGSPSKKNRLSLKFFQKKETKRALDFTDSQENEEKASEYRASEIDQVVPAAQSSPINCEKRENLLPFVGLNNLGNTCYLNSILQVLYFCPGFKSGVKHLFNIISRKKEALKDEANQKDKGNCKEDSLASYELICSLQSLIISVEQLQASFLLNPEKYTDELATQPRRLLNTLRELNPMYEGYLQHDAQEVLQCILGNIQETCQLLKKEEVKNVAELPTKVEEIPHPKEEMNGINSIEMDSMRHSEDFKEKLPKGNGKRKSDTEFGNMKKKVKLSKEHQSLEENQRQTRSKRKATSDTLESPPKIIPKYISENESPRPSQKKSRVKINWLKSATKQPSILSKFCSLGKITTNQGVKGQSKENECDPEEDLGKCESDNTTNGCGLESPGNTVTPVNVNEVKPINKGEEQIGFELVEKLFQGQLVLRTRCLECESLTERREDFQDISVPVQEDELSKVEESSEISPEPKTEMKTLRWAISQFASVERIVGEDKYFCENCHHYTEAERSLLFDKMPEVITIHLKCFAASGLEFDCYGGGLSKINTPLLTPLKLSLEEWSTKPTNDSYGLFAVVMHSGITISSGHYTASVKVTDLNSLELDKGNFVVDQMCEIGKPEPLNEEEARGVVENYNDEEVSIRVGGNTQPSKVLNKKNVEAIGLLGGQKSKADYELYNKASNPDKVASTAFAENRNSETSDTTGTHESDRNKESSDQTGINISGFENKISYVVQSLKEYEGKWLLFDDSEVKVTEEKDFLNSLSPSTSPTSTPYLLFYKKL
Outline: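 Enzyme-free wells gave the negative control, while test wells held 1nM USP1/UAF1 preincubated with compound for 15 min at room temperature. Ub-Rho at 150nM final started the reaction, and fluorescence at 480/540 nm was recorded kinetically.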

[10] = target: DNA dC->dU-editing enzyme APOBEC-3G (Homo sapiens) (UniProt Q9HC16); assay: qHTS for inhibitors of Vif-A3G interactions: Validation (AID 588379); note: 0% is about no effect
Chain of DNA dC->dU-editing enzyme APOBEC-3G (Homo sapiens) (Q9HC16 whole entry, looked up): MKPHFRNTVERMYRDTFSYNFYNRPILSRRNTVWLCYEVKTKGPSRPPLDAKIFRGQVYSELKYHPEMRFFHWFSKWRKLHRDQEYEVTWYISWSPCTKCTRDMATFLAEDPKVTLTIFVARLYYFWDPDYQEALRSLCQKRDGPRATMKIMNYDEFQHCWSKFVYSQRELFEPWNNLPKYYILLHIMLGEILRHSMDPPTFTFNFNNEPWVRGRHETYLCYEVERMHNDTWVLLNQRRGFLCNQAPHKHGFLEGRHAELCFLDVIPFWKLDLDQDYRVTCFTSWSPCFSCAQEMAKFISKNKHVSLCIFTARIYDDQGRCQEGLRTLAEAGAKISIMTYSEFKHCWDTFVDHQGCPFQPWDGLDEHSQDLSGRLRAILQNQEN
Outline: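 HeLa cells stably expressing Vif and A3G-eYFP, 700 cells/well, incubated overnight at 37 deg C, then exposed to compound overnight at 37 deg C. Inhibition of Vif-mediated degradation read as increased yellow fluorescence (Ex 488/Em 500-530) by laser-scanning cytometry.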

[11] = test system: Zika virus NS2B-NS3 protease; assay: Primary screen GU AMC qHTS for Zika virus inhibitors (AID 1347154);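 note: 0% = no-inhibitor control and -100% = no-enzyme control; nearly all actives have a fitted effect of over 70% in size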
Outline: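 Unlinked Zika NS2B hydrophilic domain/NS3 protease domain noncovalent complex (25 nM final) in 10 mM Tris-HCl pH 8.0, 0.01% Tween 20, with AMC peptide substrate. Fluorescence (ex 340, em 450 nm) change over 15 min, room temperature; percent inhibition fitted to 4-parameter Hill equation.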

[12] = Primary qHTS for small molecule stabilizers of the endoplasmic reticulum resident proteome: Secreted ER Calcium Modulated Protein (SERCaMP) assay (AID 1508630); note: % is set by controls: 0 for no effect and ±100 for the full control effect
Outline: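 GLuc-SERCaMP-expressing SH-SY5Y cells, pretreated 16 h with compound, are challenged with thapsigargin to empty ER calcium stores; after 4 h, coelenterazine is added directly to the medium and luminescence is imaged.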

[13] = target: Glucocorticoid receptor (Homo sapiens) (UniProt P04150); assay: GR-EFC Redistribution (AID 451; calls by dose curve; note: potency is the fitted concentration of half-maximal effect); conditions: CHO-K1 GR-EFC translocation, beta-gal luminescence, 2 h
Outline: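 CHO-K1 cells stably expressing nuclear-localized β-gal enzyme acceptor and GR fused C-terminally to the enzyme donor fragment; ligand-driven nuclear translocation restores β-gal by complementation. Compounds titrated up to 46 uM final, 2 h at 37 °C; luminescence read.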

[14] = target: Cytochrome P450 2D6 (Homo sapiens) (UniProt P10635); assay: qHTS Assay for Inhibitors and Substrates of Cytochrome P450 2D6 (AID 891); note: potency is the fitted concentration of half-maximal effect; nearly all actives have a fitted effect of over 60% in size
Outline: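 Human CYP2D6 (5 nM) with 30 uM Luciferin-ME EGE (at Km) in 100 mM KPO4, compound preincubated 10 min, then NADPH regeneration system for 60 min at room temperature. Luciferin read by luminescence; normalized to 1.43 uM quinidine.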

[15] = target: Cytochrome P450 2C19 (Homo sapiens) (UniProt P33261); assay: qHTS Assay for Inhibitors and Substrates of Cytochrome P450 2C19 (AID 899); note: potency is the fitted concentration of half-maximal effect; nearly all actives have a fitted effect of over 60% in size
Chain of Cytochrome P450 2C19 (Homo sapiens) (P33261 whole entry, looked up): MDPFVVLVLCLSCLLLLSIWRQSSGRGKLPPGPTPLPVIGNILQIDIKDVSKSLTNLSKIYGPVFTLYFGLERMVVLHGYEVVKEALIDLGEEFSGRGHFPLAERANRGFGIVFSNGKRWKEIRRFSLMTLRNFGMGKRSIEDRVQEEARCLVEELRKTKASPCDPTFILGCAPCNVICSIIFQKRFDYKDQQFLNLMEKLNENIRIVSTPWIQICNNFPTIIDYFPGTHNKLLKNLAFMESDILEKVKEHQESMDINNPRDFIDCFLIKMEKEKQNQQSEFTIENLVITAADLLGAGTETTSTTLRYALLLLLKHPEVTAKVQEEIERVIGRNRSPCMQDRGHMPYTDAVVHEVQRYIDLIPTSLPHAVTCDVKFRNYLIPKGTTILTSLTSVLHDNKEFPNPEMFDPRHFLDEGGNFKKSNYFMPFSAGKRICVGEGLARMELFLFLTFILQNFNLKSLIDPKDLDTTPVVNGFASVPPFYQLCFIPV
Outline: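 NADPH-dependent conversion of Luciferin-H EGE (10uM, at KM) by 5nM enzyme in 50mM KPO4, 60 min at 37C following 10 min compound preincubation. Stopped with luciferin detection buffer; luminescence read after 20 min.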

[16] = target: Guanine nucleotide-binding protein G(i) subunit alpha-1 (Homo sapiens) (UniProt P63096); assay: qHTS Assay for Inhibitors of RGS12 GoLoco Motif Activity (Green Fluorophore) (AID 879);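 note: 0% = labeled peptide with Gαi1 and full inhibition = labeled peptide alone without protein; negative values mean loss of peptide binding seen as reduced polarization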
Chain of Guanine nucleotide-binding protein G(i) subunit alpha-1 (Homo sapiens) (P63096 whole entry, looked up): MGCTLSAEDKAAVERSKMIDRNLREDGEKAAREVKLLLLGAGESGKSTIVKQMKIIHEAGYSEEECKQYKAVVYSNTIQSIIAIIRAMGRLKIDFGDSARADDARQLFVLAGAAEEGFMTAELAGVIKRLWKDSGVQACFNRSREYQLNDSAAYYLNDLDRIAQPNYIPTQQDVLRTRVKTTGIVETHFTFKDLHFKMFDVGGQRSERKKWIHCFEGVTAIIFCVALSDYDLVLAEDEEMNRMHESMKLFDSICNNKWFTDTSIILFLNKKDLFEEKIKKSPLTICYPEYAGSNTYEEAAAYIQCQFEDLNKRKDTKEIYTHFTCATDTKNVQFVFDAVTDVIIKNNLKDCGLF
Outline: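 Fluorescence polarization assay: 50 nM Gαi1 with 10 nM FITC-labeled RGS12 GoLoco peptide in 10 mM Tris pH 7.5, 150 mM NaCl, 0.1 mM GDP, 0.05% NP40, 10 min at room temperature with compound.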

[17] = qHTS Assay for Identification of Small Molecule Antagonists for NFkB Signaling Pathway (AID 895; active = well fitted inhibition curve with a large enough effect in the signal ratio, with a control signal flat, not every such curve was filed as active; the % refers to the signal ratio; note: % is set by controls: 0 for no effect and ±100 for the full control effect)
Outline: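 NFkB-bla ME-180 cervical carcinoma cells with beta-lactamase reporter under NFkB response element; compounds added, then TNF alpha at 10 pM final (EC50), 5 h at 37 C. LiveBLAzer substrate 2 h, room temperature; emission 460/530 nm at 405 nm excitation.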

[18] = qHTS Assay for Identification of Small Molecule Agonists for Thrombopoietin (TPO) Signaling Pathway (AID 917); note: % is set by controls: 0 for no effect and ±100 for the full control effect
Outline: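 IL-3-dependent murine pro-B Ba/F3 cells, stably transfected with human TPO receptor and GpIIb-promoter luciferase, are incubated 24 hrs at 37 C with test compound and 26 pM TPO; luciferase signal is read after 10 min at room temperature.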

[19] = target: Muscarinic acetylcholine receptor M1 (Rattus norvegicus) (UniProt P08482); assay: qHTS Assay for Antagonists of Acetylcholine Muscarinic M1 Receptor: Measurement of IP-One Response (AID 944); note: nearly all actives have a fitted effect of over 75% in size
Chain of Muscarinic acetylcholine receptor M1 (Rattus norvegicus) (P08482 whole entry, looked up): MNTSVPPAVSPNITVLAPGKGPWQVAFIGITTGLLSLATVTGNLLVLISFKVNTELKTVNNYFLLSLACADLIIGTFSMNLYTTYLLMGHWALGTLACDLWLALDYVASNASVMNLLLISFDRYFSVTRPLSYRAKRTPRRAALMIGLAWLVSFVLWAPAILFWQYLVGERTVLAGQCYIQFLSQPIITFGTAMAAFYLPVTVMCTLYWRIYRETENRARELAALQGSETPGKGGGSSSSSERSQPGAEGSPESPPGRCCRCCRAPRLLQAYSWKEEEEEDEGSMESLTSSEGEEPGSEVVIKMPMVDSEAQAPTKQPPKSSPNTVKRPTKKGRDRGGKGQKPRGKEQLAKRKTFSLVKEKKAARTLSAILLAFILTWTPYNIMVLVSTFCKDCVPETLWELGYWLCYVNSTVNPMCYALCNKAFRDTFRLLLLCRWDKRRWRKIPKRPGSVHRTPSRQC
Outline: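 Steps: plate transfected CHO-M1 cells overnight; add test compound, 10 min; add carbachol (200 nM, EC80) in stimulation buffer with LiCl; incubate 30 min; add labelled IP1 tracer and anti-IP1 antibody in lysis buffer; read HTRF after 10 min.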

[20] = target: Pyruvate kinase PKM (Homo sapiens) (UniProt P14618); assay: qHTS Assay for Activators of Human Muscle Pyruvate Kinase (AID 954; active = well fitted curve in the direction sought with a large enough effect, not every such curve was filed as active;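 note: 0% = uninhibited enzyme and -100% = no enzyme or full thiadiazolimine inhibition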)
Outline: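 Luminescence from a luciferase ATP-detection/stop reagent reported PKM2 activity. Reactions contained 0.1 nM purified human enzyme, 0.5 mM PEP, 0.1 mM ADP and 7 mM MgCl2 at pH 7.2, run 1 h at RT.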

[21] = target: Alpha-galactosidase A (Homo sapiens) (UniProt P06280); assay: Counterscreen for Glucocerebrosidase Inhibitors: qHTS Assay for Human alpha-Galactosidase at pH 4.5 (AID 992); note: 0% is about no effect
Chain of Alpha-galactosidase A (Homo sapiens) (P06280 whole entry, looked up): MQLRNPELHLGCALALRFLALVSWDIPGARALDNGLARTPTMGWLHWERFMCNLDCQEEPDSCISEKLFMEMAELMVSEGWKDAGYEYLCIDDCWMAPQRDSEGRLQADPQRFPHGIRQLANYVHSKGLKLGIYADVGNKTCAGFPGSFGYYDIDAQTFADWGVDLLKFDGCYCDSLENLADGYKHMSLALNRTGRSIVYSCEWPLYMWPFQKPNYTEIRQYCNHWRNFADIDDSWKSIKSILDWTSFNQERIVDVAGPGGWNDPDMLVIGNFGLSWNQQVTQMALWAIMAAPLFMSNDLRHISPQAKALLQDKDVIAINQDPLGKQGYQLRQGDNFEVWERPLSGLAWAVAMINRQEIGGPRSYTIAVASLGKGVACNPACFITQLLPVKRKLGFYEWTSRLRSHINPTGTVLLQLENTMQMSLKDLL
Outline: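 Enzyme at 2 nM final was combined with compound (0.7 nM to 77 uM) and 80 uM 4-methylumbelliferyl alpha-D-galactopyranoside in 50 mM citric acid, 0.005% Tween-20, pH 4.5. After 20 min at room temperature, fluorescence was read (Ex 365/Em 440 nm); AC50 came from Hill fits.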

[22] = target: alpha-glucosidase (Oryza sativa, rice) (UniProt Q653V4); assay: Counterscreen for Glucocerebrosidase Inhibitors: qHTS Assay for Rice alpha-Glucosidase at pH 5.0 (AID 997);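 note: 0% = full activity with enzyme and -100% = basal without enzyme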
Outline: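 Rice alpha-glucosidase (4 nM final) with 400 uM 4-methylumbelliferyl-alpha-D-glucopyranoside in citrate buffer pH 5.0, 20 min at room temperature, stopped at pH 10; fluorescence 365/440 nm, compounds 0.7 nM–77 uM, AC50 from Hill fits.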

[23] = measured here: cell count channel max response
[24] = measured here: lipid channel max response

CC(C)NC[C@@H](O)COc1ccc(COCCOC(C)C)cc1
inactive: activity change, negative = inhibition ([1]; at 17.2 µM (top of the series)) -0.912% | Potency [2] | activity change, negative = inhibition ([3]; at 17.2 µM (top of the series)) 3.53% | activity, negative = inhibition ([4]; at 17.2 µM (top of the series)) 15.4% | Potency [5] > 20.6 µM and > 46 µM | Potency [6] | Potency [7] | activity change, negative = inhibition ([8]; at 25.7 µM (top of the series)) -1.04% | activity change, negative = inhibition ([8]; at 57.5 µM (top of the series)) 0.281% | Potency [9] | Potency [10] | Potency [11] | Potency [12]
6.08% and -6.81%: max response [8, 24]
2.54% and -5.68%: max response [8, 23]

C[C@](N)(C(=O)O)c1ccc(-c2nn[nH]n2)cc1
inactive: Potency [5] > 46 µM | Potency [13] > 46 µM | Potency [6] | activity change, negative = inhibition ([8]; at 57.5 µM (top of the series)) 7.08% | Potency [9] | Potency [10] | Potency [11] | Potency [12]
14.3%: max response [8, 24]
7.75%: max response [8, 23]
active: Potency [2] 39.8 µM

N[C@@H](C(=O)O)c1ccc(C(=O)O)c(C(=O)O)c1
-0.754% and -2.49% and 18.8%: max response [8, 24]
inactive: Potency [2] | Potency [5] > 46 µM | Potency [13] > 46 µM | Potency [6] | activity change, negative = inhibition ([8]; at 57.5 µM (top of the series)) 1.89% and 0.925% and 9.39% | Potency [9] | Potency [10] | Potency [11] | Potency [12]
active: Potency [14] 7.94 µM | Potency [15] 316 nM and 3.16 µM
-4.21% and -1.65% and 13.2%: max response [8, 23]

C[C@@](N)(C(=O)O)c1ccc(C(=O)O)cc1
inactive: activity change, negative = inhibition ([1]; at 38 µM (top of the series)) 2.6% | activity change, negative = inhibition ([3]; at 38 µM (top of the series)) 6.09% | activity, negative = inhibition ([4]; at 38 µM (top of the series)) 4.5% | Potency [5] > 46 µM | Potency [13] > 46 µM | Potency [6] | Potency [7] | outcome [16] | Potency [17] | Potency [18] | Potency [19] | outcome [20] | outcome [21] | outcome [22] | activity change, negative = inhibition ([8]; at 57.5 µM (top of the series)) -1.38% and 3.86% | Potency [9] | Potency [10] | Potency [11] | Potency [12]
-12.7% and -2.32%: max response [8, 23]
-13.1% and 2.03%: max response [8, 24]
